# Results published in PubChem BioAssay (Tox21).
# Activity calls are given as the source filed them. Calls come from the whole dose curve; as a rule, active = well fitted activation curve with a large enough effect in the repeat runs; inconclusive = weak or mixed curves; inactive = flat fitted curve, though single readings scatter.
# Experiment: A CellTox Green Cytotoxicity Assay to monitor cytotoxicity in HEK293 cells - 0 hour (AID 1224869); note: nearly all actives have a fitted effect of over 50% in size
# Details: CellTox Green fluorescence; series mostly up to 76.8 µM; cytotoxicity: at the top concentration
# Excerpt: National Center for Advancing Translational Sciences [NCATS]
# NIH Chemical Genomics Center [NCGC]
# U.S. Environmental Protection Agency [EPA]
# National Institutes of Environmental Health Sciences [NIEHS]
# National Toxicology Program [NTP]
# Cell-based models are critical for drug discovery. Determining the natural cytotoxic effects resulting from test compounds is an essential research activity. A CellTox Green Cytotoxicity Assay to monitor cytotoxicity in real time of continues cell culture during 40 hours of the compound treatment was used to screen Tox21 10K library compounds in Hek293 cells. CellTox Green Cytotoxicity Assay is a nonlytic, homogeneous, biofluorescent method to measure cytotoxicity in cell culture after experimental manipulation. The assay system uses a proprietary asymmetric cyanine dye that is excluded from viable cells but preferentially stains the dead cell's DNA. […] Viable cells produce no appreciable increases in fluorescence. Therefore, the fluorescence signal produced by the binding interaction with dead cell DNA is proportional to cytotoxicity.
# The mixture of Hek293 cell suspension and reagents were dispensed at 600cells/6 ul/well in 1536-well tissue culture treated black solid bottom plates using a Multidrop dispenser. After the assay plates were incubated at a 37 C/5% CO2 incubator for 5 hours, 23 nL of compounds dissolved in DMSO, positive and negative controls was transferred to the assay plate by a pintool work station. The plates were incubated at 37 C for 40 hours. The fluorescence intensity were measured at 0h, 8h, 16h, 24h, 32h and 40h time points using ViewLux plate reader during compound treatment.
# % is set by controls: 0 for no effect and ±100 for the full control effect.
SMILES,cytotoxicity,Potency
O=C(Oc1ccccc1)c1ccc2ccccc2c1O,-3.36% (inactive),
CCCCCCCCCCCCCOC(=O)CCSCCC(=O)OCCCCCCCCCCCCC,6.82% [at 15.8 µM] (inactive),
c1ccc(CNc2ncnc3c2ncn3C2CCCCO2)cc1 (stereo not given),-12.3% (inactive),
C/C(C=O)=C\c1ccccc1,-1.83% (inactive),
ClC1=C(Cl)C1(Cl)Cl,-0.306% (inactive),
CCN(CC)C(=O)/C(C#N)=C/c1cc(O)c(O)c([N+](=O)[O-])c1,2.9% [at 35.3 µM] (inactive),
CCO[Si](C)(CCCOCC1CO1)OCC (stereo not given),2.31% (inactive),
CCCCCCC(O)CCOC(C)=O (stereo not given),-10% [at 200 µM] (inactive),
CC(C)(C)C(O)/C=C/c1ccc2c(c1)OCO2 (stereo not given),3.73% [at 35.3 µM] (inactive),
CCCCCCC(O)CCCCCCCCCCC(=O)OC (stereo not given),-1.91% (inactive),
CC(=O)NCCO,2.83% (inactive),
O=C(O)CCCc1c[nH]c2ccccc12,-1.6% (inactive),
Cc1ccc(N(CC2=NCCN2)c2cccc(O)c2)cc1,-0.415% [at 35.3 µM] (inactive),
NC(=O)CCCCC(N)=O,-1.61% (inactive),
CC(CCc1ccc(O)cc1)NCCc1ccc(O)c(O)c1 (stereo not given),-1.4% [at 35.3 µM] (inactive),
Nc1nc(-c2ccc([N+](=O)[O-])cc2)cs1,-6.39% (inactive),
CCC(=O)OCc1ccc(OC)cc1,-4.62% (inactive),
Nc1ccc(F)cc1,-6.22% (inactive),
C1CCCCC1,-6.4% (inactive),
COc1ccc(C2C(=O)c3ccccc3C2=O)cc1,-8.07% [at 35.3 µM] (inactive),

SMILES,cytotoxicity,Potency
N[C@@H](Cc1cc(I)c(O)c(I)c1)C(=O)O,-6.29% [at 35.3 µM] (inactive),
Cc1cc(CCCOc2c(C)cc(-c3noc(C(F)(F)F)n3)cc2C)on1,-4.63% [at 35.3 µM] (inactive),
CC1=C2[C@@H]([C@H](C)CC[C@H]2/C=C(\C)C(=O)O)[C@H](O)C1,1.82% (inactive),
CC(C)COC(=O)COc1cc(Cl)c(Cl)cc1Cl,1.55% (inactive),
CC(C)(C)CCCCCCOC(=O)c1ccccc1C(=O)OCCCCCCC(C)(C)C,-0.544% (inactive),
CN(C)CC/C=C1\c2ccccc2Sc2ccc(Cl)cc21,2.34% [at 35.3 µM] (inactive),
O=C(CCS)OCC(COC(=O)CCS)(COC(=O)CCS)COC(=O)CCS,-0.46% (inactive),
O=S(=O)(Cl)c1c(Cl)cccc1Cl,8.97% (inactive),
CC(C)CC(O)CC(C)C,1.46% (inactive),
C[C@@H]1[C@H](O)[C@@H](C)/C=C/C=C\C=C\C=C\C=C\C=C\C=C\[C@H](O[C@@H]2O[C@H](C)[C@@H](O)[C@H](N)[C@@H]2O)C[C@@H]2O[C@](O)(C[C@@H](O)C[C@@H](O)[C@H](O)CC[C@@H](O)C[C@@H](O)CC(=O)O[C@H]1C)C[C@H](O)[C@H]2C(=O)O (stereo in doubt),7.99% (inactive),
CC(=O)c1ccc[nH]1,3.37% (inactive),
Cc1ccc2c(c1)CCCN2,0.368% (inactive),
CCN(CC)CCOC(=O)C(c1ccccc1)c1ccccc1,2.92% [at 35.3 µM] (inactive),
CCCCCCCCCCCCCCCC(=O)OCC,-0.842% (inactive),
CC(C)C(O)C(C)(C)CO (stereo not given),5.87% (inactive),
CCCCCCCC/C=C\CCCCCCCC(=O)OCCO,-0.45% (inactive),
CCSC(=O)N(CC)CC,2.23% (inactive),
CC(C)(O)CCc1ccccc1,-10.9% (inactive),
CCCCCCCCCCCCCCN(C)C,-21.7% [at 15.8 µM] (inactive),
COc1ccc2nc(S(=O)Cc3ncc(C)c(OC)c3C)[nH]c2c1 (stereo not given),,inactive
